Assay results taken from PubChem BioAssay (NCATS).
Where “and” joins values, the source holds several entries; their conditions need not be identical. Identical values can stand only once. Inconclusive results are not listed. Where a call stands in place of a potency, no number is given. Calls of active or inactive are those of the source. Unless noted, calls follow the shape of the dose curve; as a rule, active = well fitted curve in the direction sought with a large enough effect; inconclusive = small, poorly fitted or top-dose-only effect, or another doubt; inactive = no such curve, though single readings can be large; an effect the other way counts as inactive or inconclusive.

Assays:
[1] = Primary qHTS for small molecule stabilizers of the endoplasmic reticulum resident proteome: Secreted ER Calcium Modulated Protein (SERCaMP) assay (AID 1508630)
Method in brief: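 The SH-SY5Y reporter protocol was run at 3 concentrations up to 38.3 uM (primary) or 11 concentrations (follow-up): 16 h compound, 100 nM thapsigargin for 4 h, then extracellular luciferase luminescence.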

[2] = A High-Content qHTS Against Drug Library for the Identification of Small Molecules that Inhibit DYT1 Early Onset Primary Dystonia-Associated Cell Pathology (AID 1645839; calls by dose curve; also: series mostly up to about 46 µM)
Method in brief: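 Induced EGFP-delE TorsinA cells are imaged after 48 h of compound treatment. Punctate fusion-protein distribution gives the %pathology value, while nuclei counts flag toxicity. Wild-type EGFP-hTOR1A cells define the normal pattern.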

Papain (Carica papaya) = Papain (Carica papaya) (UniProt P00784); assay: Primary qHTS assay for inhibitors of the protease papain (AID 1645873);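 also: papain turnover of Z-FR-AMC read as the AMC fluorescence gain over 10 min; series mostly up to about 50 µM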
Sequence of Papain (Carica papaya) (P00784 whole entry, looked up): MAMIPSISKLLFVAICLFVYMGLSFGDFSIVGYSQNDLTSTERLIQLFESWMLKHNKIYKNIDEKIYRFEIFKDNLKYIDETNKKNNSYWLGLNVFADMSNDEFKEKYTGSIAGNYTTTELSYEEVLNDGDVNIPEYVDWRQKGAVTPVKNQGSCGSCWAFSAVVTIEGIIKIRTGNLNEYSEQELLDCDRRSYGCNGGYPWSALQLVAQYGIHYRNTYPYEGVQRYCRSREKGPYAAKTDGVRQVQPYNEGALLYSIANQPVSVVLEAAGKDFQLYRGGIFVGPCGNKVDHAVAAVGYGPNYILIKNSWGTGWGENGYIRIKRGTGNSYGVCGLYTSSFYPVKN

[3] = target: Cytochrome P450 2D6 (Homo sapiens) (UniProt P10635); assay: Cytochrome P450 family 2 subfamily D member 6 (CYP2D6) small molecule antagonists: luciferase biochemical (cell-free) qHTS assay (AID 1645840; active = well fitted curve in the direction sought with a large enough effect in the repeat runs; an effect the other way counts as inactive or inconclusive; also: nearly all actives have a fitted effect of over 55% in size; also: potency is read from the fitted curve at half-maximal effect)
Sequence of Cytochrome P450 2D6 (Homo sapiens) (P10635 whole entry, looked up): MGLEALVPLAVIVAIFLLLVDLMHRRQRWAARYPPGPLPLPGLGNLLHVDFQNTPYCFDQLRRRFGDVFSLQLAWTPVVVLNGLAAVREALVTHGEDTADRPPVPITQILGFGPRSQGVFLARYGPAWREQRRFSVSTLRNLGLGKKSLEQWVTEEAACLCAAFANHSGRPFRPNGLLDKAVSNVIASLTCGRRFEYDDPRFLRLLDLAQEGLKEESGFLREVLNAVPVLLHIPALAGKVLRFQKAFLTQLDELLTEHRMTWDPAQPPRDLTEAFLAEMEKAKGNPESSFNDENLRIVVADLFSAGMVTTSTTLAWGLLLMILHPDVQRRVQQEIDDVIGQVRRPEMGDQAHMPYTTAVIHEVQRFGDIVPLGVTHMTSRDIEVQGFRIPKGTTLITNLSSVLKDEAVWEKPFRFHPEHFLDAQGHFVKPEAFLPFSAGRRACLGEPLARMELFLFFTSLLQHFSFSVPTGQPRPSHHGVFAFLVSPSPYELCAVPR
Method in brief: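 P450-Glo CYP2D6 system: proluciferin substrate converted by enzyme to luciferin, read by luminescence proportional to activity. Enzyme-substrate mix with compound 10 min at room temperature, then NADPH regeneration 1 h before detection reagent.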

[4] = target: Cytochrome P450 2C9 (Homo sapiens) (UniProt P11712); assay: Cytochrome P450 family 2 subfamily C member 9 (CYP2C9) small molecule antagonists: luciferase biochemical (cell-free) qHTS assay (AID 1645842; active = well fitted curve in the direction sought with a large enough effect in the repeat runs; an effect the other way counts as inactive or inconclusive; also: nearly all actives have a fitted effect of over 55% in size; also: potency is read from the fitted curve at half-maximal effect)
Sequence of Cytochrome P450 2C9 (Homo sapiens) (P11712 whole entry, looked up): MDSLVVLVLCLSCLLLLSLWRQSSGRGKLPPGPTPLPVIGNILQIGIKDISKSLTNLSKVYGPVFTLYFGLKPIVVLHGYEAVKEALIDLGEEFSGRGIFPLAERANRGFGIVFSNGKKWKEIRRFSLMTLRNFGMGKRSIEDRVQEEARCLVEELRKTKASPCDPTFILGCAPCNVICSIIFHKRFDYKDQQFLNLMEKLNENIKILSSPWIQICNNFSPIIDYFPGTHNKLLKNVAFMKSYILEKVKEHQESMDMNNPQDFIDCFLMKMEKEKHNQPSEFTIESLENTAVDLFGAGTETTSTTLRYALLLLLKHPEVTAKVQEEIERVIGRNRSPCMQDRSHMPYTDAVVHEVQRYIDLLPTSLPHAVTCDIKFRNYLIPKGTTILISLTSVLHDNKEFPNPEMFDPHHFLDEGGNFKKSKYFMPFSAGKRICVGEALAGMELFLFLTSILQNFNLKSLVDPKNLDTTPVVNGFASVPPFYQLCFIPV
Method in brief: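 P450-Glo CYP2C9 system: proluciferin substrate with enzyme in mix containing 0.4% BSA, 10 min at room temperature, then NADPH regeneration solution added and incubated 1 h at 37C. Detection reagent stopped reaction; luminescence read after 20 min as RLU.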

[5] = target: Cytochrome P450 3A4 (Homo sapiens) (UniProt P08684); assay: Cytochrome P450 family 3 subfamily A member 4 (CYP3A4) small molecule antagonists: luciferase qHTS assay (AID 1645841; active = well fitted curve in the direction sought with a large enough effect in the repeat runs; an effect the other way counts as inactive or inconclusive; also: nearly all actives have a fitted effect of over 45% in size)
Sequence of Cytochrome P450 3A4 (Homo sapiens) (P08684 whole entry, looked up): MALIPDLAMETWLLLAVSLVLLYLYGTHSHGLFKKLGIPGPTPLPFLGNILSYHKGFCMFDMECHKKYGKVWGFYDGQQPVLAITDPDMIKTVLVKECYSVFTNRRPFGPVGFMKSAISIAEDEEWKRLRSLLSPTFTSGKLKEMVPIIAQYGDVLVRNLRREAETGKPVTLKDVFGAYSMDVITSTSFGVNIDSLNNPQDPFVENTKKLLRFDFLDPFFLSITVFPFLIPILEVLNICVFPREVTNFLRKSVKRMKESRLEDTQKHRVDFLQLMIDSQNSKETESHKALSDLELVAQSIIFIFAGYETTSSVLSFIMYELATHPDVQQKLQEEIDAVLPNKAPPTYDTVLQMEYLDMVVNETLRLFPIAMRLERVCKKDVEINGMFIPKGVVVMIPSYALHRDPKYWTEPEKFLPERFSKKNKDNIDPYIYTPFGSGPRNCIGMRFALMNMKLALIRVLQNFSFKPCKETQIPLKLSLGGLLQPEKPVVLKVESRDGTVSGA
Method in brief: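 P450-Glo CYP3A4 enzyme with proluciferin substrate was preincubated with DMSO-dissolved compounds for 10 min at room temperature. NADPH regeneration solution started a 1 h reaction. Detection reagent stopped it, and luminescence was read after 20 min.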

Structure (SMILES)	Potency [1]	Potency [2]	Potency (Papain (Carica papaya))	Potency [3]	Potency [4]	outcome [5]
O=C(c1ccccc1)c1ccc2n1CCC2C(=O)O (centres undefined)	inactive	inactive	inactive	–	–	–
O=c1ccc2ccc(O)c(O)c2o1	inactive	–	–	inactive	–	–
CN1C(C(=O)Nc2ccccn2)=C(O)c2sccc2S1(=O)=O	inactive	inactive	–	inactive	12.3 µM (active)	–
COc1cc2nc(N3CCN(C(=O)C4CCCO4)CC3)nc(N)c2cc1OC (centres undefined)	inactive	inactive	–	–	inactive	–
Cc1ccc(Nc2nccc(N(C)c3ccc4c(C)n(C)nc4c3)n2)cc1S(N)(=O)=O	inactive	inactive	–	–	15.5 µM (active)	–
O=c1c(O)c(-c2ccc(O)cc2O)oc2cc(O)cc(O)c12	inactive	–	–	inactive	–	–
Cc1nccn1CC1CCc2c(c3ccccc3n2C)C1=O (centres undefined)	inactive	inactive	–	11 µM (active) and 13.5 µM (active)	inactive	–
CCC1=C(C)CN(C(=O)NCCc2ccc(S(=O)(=O)NC(=O)NC3CCC(C)CC3)cc2)C1=O (centres undefined)	inactive	–	–	inactive	–	–
CCOC(=O)c1c(C)n(C)c2ccc(O)cc12	inactive	inactive	–	–	inactive	–
CC(C)Oc1ccc2c(=O)c(-c3ccccc3)coc2c1	inactive	inactive	–	inactive	13.8 µM (active) and 21.9 µM (active)	–
CC1(C)NC(=O)N(c2ccc([N+](=O)[O-])c(C(F)(F)F)c2)C1=O	inactive	inactive	inactive	inactive	7.76 µM (active) and 6.01 µM (active)	–
CC(=O)NC[C@H]1CN(c2ccc(N3CCOCC3)c(F)c2)C(=O)O1	inactive	–	inactive	inactive	–	inactive
